# Reference: PubChem BioAssay (NCATS)
# Where “and” joins values, the source holds several entries; their conditions need not be identical. Identical values can stand only once. Inconclusive results are not listed. Entries that show only a call come without a potency. Calls of active or inactive are those of the source. Unless noted, the call rests on the fitted dose curve; in most records, active means well fitted curve in the direction sought with a large enough effect; inconclusive means small, poorly fitted or top-dose-only effect, or another doubt; inactive means no such curve, though single readings can be large; an effect the other way counts as inactive or inconclusive.
# Columns and labels:
# [1] = target: Ferritin light chain (Equus caballus) (UniProt P02791); test: qHTS Validation Assay for Identification of Novel General Anesthetics (AID 2323); settings: horse apoferritin, anesthetic-site fluorescent probe displacement; series mostly up to 76.9 µM
# Method in brief: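 Normalized fluorescence response, scaled between free 1-AMA and 1-AMA/apoferritin complex, fitted to a four-parameter Hill equation for concentration-effect values. Binding mix: 10 uM horse-spleen apoferritin, 50% saturated 1-AMA in PBS; read 380/535 nm after 10 min.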
# [2] = Validation screen for small molecules that induce genotoxicity in human embryonic kidney (HEK293T) cells expressing luciferase-tagged ELG1 (AID 493106); settings: luminescence; series mostly up to 46.1 µM
# Method in brief: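 qHTS format; 2,000 HEK293T ELG1-luc cells/well; 23 nL compound via pin tool; 16 hr, 37 °C/5% CO2; ONE-Glo, 30 min RT; luminescence read.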
# [3] = target: Endonuclease 4 (Escherichia coli (strain K12)) (UniProt P0A6C1); test: Counterscreen for APE1 Inhibitors: qHTS Validation Assay for Inhibitors of Endonuclease IV (AID 1708); settings: E. coli endonuclease IV, DNA cleavage fluorescence; series mostly up to 57.1 µM
# Method in brief: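 Measured as reaction progress, the fluorescence gain between first and third kinetic reads after adding 50 nM TAMRA/BHQ-2 THF duplex to 2 nM enzyme preincubated 15 min with compound; 2 mM MgCl2, pH 7.5.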
# [4] = Cytometry Cell-Based qHTS for Inhibitors of the mTORC1 Signaling Pathway in MEF cells (AID 2668); settings: mTORC1 pathway readout; series mostly up to 38.3 µM; further: potency means the concentration at half of the fitted maximal effect
# Method in brief: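 In MEFs grown in DMEM + 10% FBS, a 24 hrs compound exposure preceded imaging of phospho-rpS6 Ser235/236 by laser-scanning cytometry.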
# [5] = target: Thioredoxin reductase 1, cytoplasmic (Rattus norvegicus) (UniProt O89049); test: qHTS Assay for Inhibitors of Mammalian Selenoprotein Thioredoxin Reductase 1 (TrxR1) (AID 488773); settings: purified TrxR1 enzyme activity; Potency: inhibition; series mostly up to 57.1 µM; further: nearly all actives have a fitted effect of over 40% in size; further: potency means the concentration at half of the fitted maximal effect
# Method in brief: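 Inhibition is scored from the loss of NADPH fluorescence between first and last reads of an 8-min kinetic run. Selenite (400 uM) was the substrate, added after 15 min compound preincubation at room temperature.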
# [6] = qHTS for Activators of Parkin Expression: LOPAC Validation Assay (FLuc Reporter) (AID 720573); settings: Cell line, PRKN promoter firefly luciferase reporter, vehicle wells = 0, positive control = 100%; series mostly up to 46.1 µM
# Method in brief: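 Readout is FLuc luminescence from neuronal reporter cells (Parkin promoter, FLuc plus NLuc) after 24 h compound exposure in dose response. Values normalized to neutral DMSO and positive-control compounds.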
# [7] = target: Estrogen receptor (Homo sapiens) (UniProt P03372); test: qHTS assay for small molecule antagonists of estrogen receptor alpha signaling (AID 588513; active means well fitted curve in the direction sought with a large enough effect in the signal ratio, with a control signal flat, not every such curve was filed as active; the % refers to the signal ratio); settings: ER-alpha-UAS-bla HEK293, beta-lactamase ratio, antagonist mode; series mostly up to 76.9 µM
# Method in brief: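 Antagonist-mode qHTS in ER-alpha-UAS-bla HEK 293 cells: compound titration, 0.5nM estradiol for 18 h, CCF4 fluorescence, Hill-derived IC50.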
# [8] = target: Bile acid receptor (Homo sapiens) (UniProt Q96RI1); test: qHTS assay for small molecule antagonists of farnesoid X receptor signaling (AID 588526; calls by dose curve); settings: HEK293T FXR-UAS-bla, beta-lactamase ratio, antagonist mode; series mostly up to 76.7 µM
# Method in brief: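 Concentration-response titrations were fitted to the Hill equation for half-maximal inhibition and maximal response, with data normalised to 50 uM chenodeoxycholic acid and DMSO control wells. Cells: FXR-UAS-bla HEK293T, dialyzed FBS.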
# [9] = target: Glucocorticoid receptor (Homo sapiens) (UniProt P04150); test: qHTS assay for small molecule agonists of glucocorticoid receptor signaling (AID 588532; active means well fitted curve in the direction sought with a large enough effect in the signal ratio, with a control signal flat; the % refers to the signal ratio); settings: HeLa MMTV-bla, beta-lactamase ratio, agonist, 18 h; stronger effect = higher value; percent of dexamethasone control, DMSO zero
# Method in brief: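 Stimulation of a glucocorticoid response element-driven beta-lactamase gene was measured in HeLa cells. Responses were scaled between DMSO basal and 0.1 uM dexamethasone, then fitted for half-maximal stimulation.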
# [10] = target: Peroxisome proliferator-activated receptor gamma (Homo sapiens) (UniProt P37231); test: qHTS assay for small molecule antagonists of peroxisome proliferator-activated receptor gamma signaling (AID 588537; active means well fitted inhibition curve with a large enough effect in the signal ratio, with a control signal flat, not every such curve was filed as active; the % refers to the signal ratio;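 further: reporter cells co-stimulated with 50 nM rosiglitazone agonist during compound treatment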); settings: HEK293 PPARg-UAS-bla, beta-lactamase ratio, antagonist mode; series mostly up to 76.8 µM
# Method in brief: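 HEK293 cells, PPAR-gamma-UAS-bla, 3000/well. Pre-incubation 6-6.5 h, 37 C. Compound titration with rosiglitazone 50 nM final, 16 h. CCF4 dye, 2 h RT, dual-emission fluorescence.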
# [11] = qHTS assay for small molecule agonists of retinoid X receptor alpha signaling (AID 588544; calls by dose curve); settings: HEK293T RXRa-UAS-bla, beta-lactamase reporter, 18 h; 530 nm emission
# [12] = target: Retinoic acid receptor RXR-alpha (Homo sapiens) (UniProt P19793); test: as above; settings: HEK293T RXRa-UAS-bla, beta-lactamase reporter, 18 h; series mostly up to 76.7 µM
# [13] = target: Nuclear receptor subfamily 1 group I member 2 (Rattus norvegicus) (UniProt Q9R1A7); test: qHTS assay for small molecule activators of the rat pregnane X receptor (rPXR) signaling pathway (AID 651751; call rule not given here); settings: rPXR reporter cells, luciferase (One-Glo), 24 h
# [14] = qHTS assay for small molecule activators of the human pregnane X receptor (PXR) signaling pathway (AID 720659; call rule not given here); settings: DPX-2 HepG2 CYP3A4-luciferase, 24 h; series mostly up to 92.3 µM
# [15] = qHTS for differential inhibitors of proliferation of Plasmodium falciparum line 7G8 (AID 1815); settings: Plasmodium falciparum 7G8 proliferation inhibition; series mostly up to 28.7 µM;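 further: potency means the concentration at half of the fitted maximal effect; parasite growth measured after three days of incubation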
# [16] = qHTS for differential inhibitors of proliferation of Plasmodium falciparum line GB4 (AID 1816); settings: Potency: Plasmodium falciparum GB4 proliferation inhibition; series mostly up to 28.7 µM;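 further: potency means the concentration at half of the fitted maximal effect; parasite growth measured after 72 h incubation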
# [17] = qHTS for differential inhibitors of proliferation of Plasmodium falciparum line 3D7 (AID 1876); further: potency means the concentration at half of the fitted maximal effect; settings: P. falciparum 3D7 proliferation inhibition; series mostly up to 28.7 µM
# [18] = qHTS for differential inhibitors of proliferation of Plasmodium falciparum line Dd2 (AID 1882); settings: Potency: Plasmodium falciparum Dd2 proliferation inhibition; series mostly up to 28.7 µM; further: potency means the concentration at half of the fitted maximal effect; nearly all actives have a fitted effect of over 65% in size
# Method in brief: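 RBC culture, 0.3% parasitemia / 2.5% Hct final; cpd added by pin tool in DMSO; 72 h, 37 C, 5% CO2; lysis buffer + SYBR Green I, o/n RT dark; FI 485/535; norm. to artemisinin 0.29 uM and DMSO.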
# [19] = Cell Viability - LYMP2-020 (AID 986); settings: series mostly up to 92.2 µM;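 further: cells exposed to compound for 24 h at 37 °C; nearly all actives have a fitted effect of over 55% in size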
# Method in brief: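 qHTS, 2500 cells/well; 5 hr then 24 hr compound exposure, 37 C; CellTiter-Glo luminescence after 30 min RT; ATP decrease taken as cytotoxicity; AC50 via Hill equation; tetraoctylammonium bromide positive control.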
# [20] = target: Vitamin D3 receptor (Homo sapiens) (UniProt P11473); test: qHTS assay for small molecule antagonists of vitamin D receptor signaling (AID 588541; calls by dose curve;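 further: receptor activated by calcitriol during compound treatment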); settings: HEK293T VDR-UAS-bla, beta-lactamase ratio, antagonist mode; series mostly up to 76.7 µM
# Method in brief: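 VDR-UAS-bla HEK293T cells (2000/well, 2% charcoal-stripped FBS) were treated with titrated compounds plus 1-alpha,25-dihydroxyvitamin D3 (50 nM or 3 nM final) for 16 h at 37 C. CCF4 beta-lactamase fluorescence was read; Hill fits gave IC50.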
# Retinoic acid receptor RXR-alpha (Homo sapiens), sequence (P19793 whole entry, looked up): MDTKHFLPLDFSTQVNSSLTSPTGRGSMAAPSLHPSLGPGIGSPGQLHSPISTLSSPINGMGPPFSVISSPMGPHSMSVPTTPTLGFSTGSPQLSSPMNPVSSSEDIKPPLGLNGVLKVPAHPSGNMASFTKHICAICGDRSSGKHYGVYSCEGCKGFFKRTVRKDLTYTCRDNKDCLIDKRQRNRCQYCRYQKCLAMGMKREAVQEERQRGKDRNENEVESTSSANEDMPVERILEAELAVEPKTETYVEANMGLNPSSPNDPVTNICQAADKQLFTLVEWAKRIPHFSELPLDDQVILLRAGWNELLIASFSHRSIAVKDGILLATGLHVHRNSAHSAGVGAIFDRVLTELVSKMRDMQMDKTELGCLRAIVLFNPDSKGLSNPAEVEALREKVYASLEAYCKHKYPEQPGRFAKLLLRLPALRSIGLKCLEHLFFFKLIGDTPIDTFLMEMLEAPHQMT
# Ferritin light chain (Equus caballus), sequence (P02791 2-175 limits assumed): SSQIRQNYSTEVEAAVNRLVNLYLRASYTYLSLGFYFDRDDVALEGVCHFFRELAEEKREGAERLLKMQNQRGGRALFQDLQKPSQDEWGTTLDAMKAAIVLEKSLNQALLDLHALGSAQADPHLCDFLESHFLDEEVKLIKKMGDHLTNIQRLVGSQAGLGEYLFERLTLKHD
# Glucocorticoid receptor (Homo sapiens), sequence (P04150 whole entry, looked up): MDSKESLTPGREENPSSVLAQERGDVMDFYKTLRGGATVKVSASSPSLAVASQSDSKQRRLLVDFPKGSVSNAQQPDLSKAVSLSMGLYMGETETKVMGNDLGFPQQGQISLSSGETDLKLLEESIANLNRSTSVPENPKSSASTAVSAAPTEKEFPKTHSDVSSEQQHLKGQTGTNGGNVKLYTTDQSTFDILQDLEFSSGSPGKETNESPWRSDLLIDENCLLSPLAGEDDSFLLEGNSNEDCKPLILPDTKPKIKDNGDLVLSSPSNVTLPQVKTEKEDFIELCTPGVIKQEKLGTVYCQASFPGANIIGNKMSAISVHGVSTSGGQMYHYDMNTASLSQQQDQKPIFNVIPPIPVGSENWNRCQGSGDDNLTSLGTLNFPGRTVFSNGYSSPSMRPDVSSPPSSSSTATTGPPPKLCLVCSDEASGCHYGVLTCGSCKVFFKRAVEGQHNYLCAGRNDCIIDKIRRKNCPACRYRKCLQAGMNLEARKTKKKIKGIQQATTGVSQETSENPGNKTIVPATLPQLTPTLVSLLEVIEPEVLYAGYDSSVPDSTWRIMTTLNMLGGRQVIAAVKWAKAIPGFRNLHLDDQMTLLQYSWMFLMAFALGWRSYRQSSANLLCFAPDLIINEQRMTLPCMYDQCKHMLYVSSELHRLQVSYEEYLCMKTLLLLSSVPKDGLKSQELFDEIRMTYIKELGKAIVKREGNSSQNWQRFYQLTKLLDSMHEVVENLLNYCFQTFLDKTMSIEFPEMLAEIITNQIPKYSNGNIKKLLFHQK
# Peroxisome proliferator-activated receptor gamma (Homo sapiens), sequence (P37231 whole entry, looked up): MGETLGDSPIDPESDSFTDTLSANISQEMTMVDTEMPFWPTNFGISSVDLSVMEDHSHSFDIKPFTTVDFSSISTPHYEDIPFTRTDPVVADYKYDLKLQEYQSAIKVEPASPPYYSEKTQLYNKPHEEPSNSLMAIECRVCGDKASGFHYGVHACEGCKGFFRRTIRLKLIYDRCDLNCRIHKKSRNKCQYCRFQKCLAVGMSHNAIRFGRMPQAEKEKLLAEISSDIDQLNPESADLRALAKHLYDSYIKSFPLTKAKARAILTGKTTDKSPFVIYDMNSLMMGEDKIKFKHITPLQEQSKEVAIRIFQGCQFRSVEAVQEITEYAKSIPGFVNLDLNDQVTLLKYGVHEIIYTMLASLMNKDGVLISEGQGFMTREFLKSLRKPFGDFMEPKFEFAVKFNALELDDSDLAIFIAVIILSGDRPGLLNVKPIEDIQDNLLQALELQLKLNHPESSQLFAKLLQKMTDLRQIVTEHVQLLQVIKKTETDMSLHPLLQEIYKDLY
# Thioredoxin reductase 1, cytoplasmic (Rattus norvegicus), sequence (O89049 whole entry, looked up): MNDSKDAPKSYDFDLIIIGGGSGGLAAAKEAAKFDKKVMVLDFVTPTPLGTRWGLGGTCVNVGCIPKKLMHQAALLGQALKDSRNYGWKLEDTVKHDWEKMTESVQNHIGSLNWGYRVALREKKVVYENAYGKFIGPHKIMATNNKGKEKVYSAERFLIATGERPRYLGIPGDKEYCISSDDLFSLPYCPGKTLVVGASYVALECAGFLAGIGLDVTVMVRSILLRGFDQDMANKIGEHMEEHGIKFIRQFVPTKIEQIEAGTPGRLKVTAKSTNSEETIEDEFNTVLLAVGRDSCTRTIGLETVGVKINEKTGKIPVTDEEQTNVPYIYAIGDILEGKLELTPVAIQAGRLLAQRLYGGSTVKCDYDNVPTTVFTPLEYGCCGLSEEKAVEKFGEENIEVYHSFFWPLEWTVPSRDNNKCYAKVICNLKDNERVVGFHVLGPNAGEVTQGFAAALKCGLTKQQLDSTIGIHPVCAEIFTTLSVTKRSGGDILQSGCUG
# Vitamin D3 receptor (Homo sapiens), sequence (P11473 whole entry, looked up): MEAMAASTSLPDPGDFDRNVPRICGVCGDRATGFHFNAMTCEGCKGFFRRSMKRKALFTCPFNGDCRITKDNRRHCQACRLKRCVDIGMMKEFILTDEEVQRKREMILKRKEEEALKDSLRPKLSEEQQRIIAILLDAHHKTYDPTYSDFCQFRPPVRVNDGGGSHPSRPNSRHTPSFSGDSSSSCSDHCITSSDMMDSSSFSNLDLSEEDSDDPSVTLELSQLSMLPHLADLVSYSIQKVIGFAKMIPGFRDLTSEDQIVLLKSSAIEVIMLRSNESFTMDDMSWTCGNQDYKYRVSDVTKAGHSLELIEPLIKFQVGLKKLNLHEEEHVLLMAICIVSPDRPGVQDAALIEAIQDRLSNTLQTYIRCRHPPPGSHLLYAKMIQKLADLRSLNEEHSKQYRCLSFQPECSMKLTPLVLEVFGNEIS
# Nuclear receptor subfamily 1 group I member 2 (Rattus norvegicus), sequence (Q9R1A7 whole entry, looked up): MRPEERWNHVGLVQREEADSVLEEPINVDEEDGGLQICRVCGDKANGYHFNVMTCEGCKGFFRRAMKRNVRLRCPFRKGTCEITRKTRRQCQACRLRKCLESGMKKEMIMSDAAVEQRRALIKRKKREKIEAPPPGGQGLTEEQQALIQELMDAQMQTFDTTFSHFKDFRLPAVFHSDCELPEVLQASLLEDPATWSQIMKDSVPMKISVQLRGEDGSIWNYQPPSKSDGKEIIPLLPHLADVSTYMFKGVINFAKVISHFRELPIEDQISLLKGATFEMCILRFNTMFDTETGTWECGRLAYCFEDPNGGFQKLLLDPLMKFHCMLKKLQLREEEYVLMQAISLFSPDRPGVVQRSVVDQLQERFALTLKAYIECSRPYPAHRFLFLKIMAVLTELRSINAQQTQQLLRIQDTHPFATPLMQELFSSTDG
# Bile acid receptor (Homo sapiens), sequence (Q96RI1 whole entry, looked up): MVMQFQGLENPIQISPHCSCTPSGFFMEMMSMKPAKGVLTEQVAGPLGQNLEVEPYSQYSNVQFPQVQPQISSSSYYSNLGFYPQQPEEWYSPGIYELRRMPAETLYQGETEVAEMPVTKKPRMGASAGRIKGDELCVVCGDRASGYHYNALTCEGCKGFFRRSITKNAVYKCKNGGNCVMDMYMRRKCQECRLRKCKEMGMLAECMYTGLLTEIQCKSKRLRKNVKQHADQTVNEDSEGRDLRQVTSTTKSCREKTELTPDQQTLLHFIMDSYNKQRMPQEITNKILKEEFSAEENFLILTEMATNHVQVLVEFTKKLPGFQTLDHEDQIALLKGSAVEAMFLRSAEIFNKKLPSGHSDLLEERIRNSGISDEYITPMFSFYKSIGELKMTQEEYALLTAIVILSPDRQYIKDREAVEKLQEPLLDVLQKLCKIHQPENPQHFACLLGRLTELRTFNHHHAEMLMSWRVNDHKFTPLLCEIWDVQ
# Estrogen receptor (Homo sapiens), sequence (P03372 whole entry, looked up): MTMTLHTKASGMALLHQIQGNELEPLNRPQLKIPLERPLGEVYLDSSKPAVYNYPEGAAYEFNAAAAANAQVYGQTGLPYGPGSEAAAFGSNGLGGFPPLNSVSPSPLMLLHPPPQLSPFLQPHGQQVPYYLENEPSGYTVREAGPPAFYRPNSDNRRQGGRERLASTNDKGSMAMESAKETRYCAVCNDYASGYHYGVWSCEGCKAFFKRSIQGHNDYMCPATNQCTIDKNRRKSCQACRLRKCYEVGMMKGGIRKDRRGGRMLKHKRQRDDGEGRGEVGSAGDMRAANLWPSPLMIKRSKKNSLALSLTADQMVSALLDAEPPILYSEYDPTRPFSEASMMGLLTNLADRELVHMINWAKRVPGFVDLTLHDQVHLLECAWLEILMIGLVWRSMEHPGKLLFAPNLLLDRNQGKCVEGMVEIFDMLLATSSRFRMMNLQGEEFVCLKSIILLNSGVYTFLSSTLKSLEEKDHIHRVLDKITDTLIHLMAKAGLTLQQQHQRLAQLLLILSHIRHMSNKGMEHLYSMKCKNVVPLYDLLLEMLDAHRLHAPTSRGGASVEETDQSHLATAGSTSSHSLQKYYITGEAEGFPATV
smiles,measurement,setting,value
Nc1nc(N)c2nc(CNc3ccc(C(=O)NC(CCC(=O)O)C(=O)O)cc3)cnc2n1 (stereo not drawn),outcome,[1],inactive
same,outcome,[2],inactive
Oc1ccccc1O,outcome,[3],inactive
same,Potency,[4],10.4 µM (active)
same,Potency,[5],11.9 µM (active)
same,outcome,[6],inactive
CC(C)NC[C@H](O)COc1cccc2[nH]ccc12,outcome,[3],inactive
same,outcome,[6],inactive
CC(C)COC(=O)c1ccccc1C(=O)OCC(C)C,Potency,[7],inactive
same,Potency,[8],inactive
same,activation,[9],-1.08% (inactive)
same,Potency,[10],inactive
same,max response,[11],-12.5%
same,outcome,[12],inactive
same,max response,[13],-3.74% (inactive)
same,outcome,[14],inactive
N#C/C(=C\c1ccc(O)c(O)c1)C(=O)NCCCNC(=O)/C(C#N)=C/c1ccc(O)c(O)c1,outcome,[3],inactive
same,Potency,[15],2.82 µM (active)
same,Potency,[16],2.24 µM (active)
same,Potency,[17],2.24 µM (active)
same,Potency,[18],3.16 µM (active)
NO,Potency,[17],12.6 µM (active)
Oc1ccccc1Cl,outcome,[19],inactive
same,outcome,[20],inactive
same,max response,[11],8.5%
same,outcome,[12],inactive
same,max response,[13],0.452% (inactive)
same,outcome,[14],inactive
c1ccc2c(c1)-c1cccc3cccc-2c13,outcome,[19],inactive
same,Potency,[10],inactive
same,outcome,[20],inactive
Nc1nc2[nH]c(=O)cnc2c(=O)[nH]1,outcome,[1],inactive
same,Potency,[5],inactive
Nc1nc2ccc(Cl)cc2c2nc(-c3ccco3)nn12,outcome,[1],inactive
same,Potency,[4],5.85 µM (active)
c1ccc(Nc2ccc3ccccc3c2)cc1,outcome,[19],inactive
same,Potency,[7],inactive
same,Potency,[8],inactive
same,activation,[9],-2.76% (inactive) and -2.2% (inactive)
COc1cc([C@@H]2c3cc4c(cc3[C@H](O)C3COC(=O)[C@@H]32)OCO4)cc(OC)c1OC (stereo partly drawn),Potency,[16],12.6 µM (active)
same,Potency,[4],0.0465 µM (active)
O=c1oc(Cl)c(Cl)c2ccccc12,Potency,[5],7.52 µM (active)
same,outcome,[6],inactive
CC(=O)/C=C/c1ccccc1,outcome,[19],inactive
same,outcome,[20],inactive
same,max response,[11],-2.3%
same,outcome,[12],inactive
same,max response,[13],-0.846% (inactive)
same,outcome,[14],inactive
Brc1c(Br)c(Br)c2n[nH]nc2c1Br,outcome,[2],inactive
COC1=CC(=O)OC(CCc2ccc3c(c2)OCO3)C1 (stereo not drawn),Potency,[7],inactive
same,Potency,[8],inactive
same,activation,[9],3.34% (inactive)
same,Potency,[10],inactive
CN1[C@@H](CC(=O)c2ccccc2)CCC[C@H]1C[C@H](O)c1ccccc1,Potency,[15],6.31 µM (active)
same,Potency,[16],10 µM (active)
same,Potency,[18],8.91 µM (active)
CCCCCCCCCC[Si](C)(C)CCC(=O)NC(Cc1ccc(C)cc1)c1ccccc1 (stereo not drawn),Potency,[15],3.55 µM (active)
same,Potency,[16],2.24 µM (active)
same,Potency,[17],2.82 µM (active)
same,Potency,[18],5.01 µM (active)
same,outcome,[1],inactive
CCOC(=O)c1ccccc1N,outcome,[19],inactive
same,Potency,[7],inactive
same,Potency,[8],inactive
same,activation,[9],0.622% (inactive)
same,outcome,[20],inactive
same,max response,[11],-10.9%
same,outcome,[12],inactive
same,max response,[13],-1.87% (inactive)
same,outcome,[14],inactive
COc1ccc2c(c1)CCC1C2CC[C@@]2(C)C1CC[C@@H]2NCCCCCCN1C(=O)C=CC1=O (stereo partly drawn),outcome,[6],inactive
NC1C=CC=C(C(=O)O)C1 (stereo not drawn),outcome,[2],inactive
